# A selection: hits, their analogues and other compounds. The true share with any hit is near 6.8%.
# Pf Dd2 growth = blocks growth of Plasmodium falciparum Dd2 parasites. hit rate 2.3% among 94,000. P. falciparum Dd2 growth, SYBR Green, 72 h; active compounds read low. AID 1159554. activity change, % at 10 µM; in the data active = activity change below about -80%; inconclusive = no clear call, values can overlap the other calls
# C diff HTS = inhibitors of Clostridium difficile growth; Clostridium difficile clinical isolate growth, OD600, 24 h; active compounds read low; growth activity, negative = inhibition, % at 16 µg/mL (by protocol); hit rate 0.25% among 86,000;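 active = mean growth activity at or below -80% and every replicate also at or below -80%; inconclusive = mean at or below -80% but some replicate above -80%; inactive = mean growth activity above -80%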;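 note: 0% = DMSO wells and -100% = levofloxacin 16 µg/mL wells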
# T cruzi growth = inhibitors of T. cruzi proliferation; AID 624255; T. cruzi beta-gal in NIH3T3, GalScreen luminescence, 90 h; hit rate 5.9% among 77,000; inhibition, % at 8.34 µM;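 active = mean inhibition above about 93%, with at least 55% of replicates each passing it, limit read from the data, passing the limit was not always enough; inconclusive = only one of those two conditions holds; inactive = neither condition holds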
# Active calls of the source: *; ? = inconclusive; . = no result given.
SMILES,Pf Dd2 growth,C diff HTS,T cruzi growth
C[C@@H]1CCCCO[C@H](CN(C)C(=O)CCCN(C)C)[C@H](C)CN([C@H](C)CO)C(=O)c2cc(NC(=O)Nc3cccc4ccccc34)ccc2O1,-86*,5,79
N#Cc1ccc(-c2ccc3c(c2)[C@H]2[C@H](CCN2C(=O)Cc2ccccc2)[C@@H](CO)N3)cc1,-23,-3,81
COc1ccccc1S(=O)(=O)N(C)C[C@@H]1OCc2ccccc2-c2c(n(C)c3ccccc23)C(=O)N([C@@H](C)CO)C[C@H]1C,-62,12,20
COc1ccc(NC(=O)Nc2ccc3c(c2)C(=O)N([C@@H](C)CO)C[C@@H](C)[C@@H](CN(C)Cc2ccc4c(c2)OCO4)OCCCC[C@@H](C)O3)cc1,-83*,16,85
C[C@@H]1CN([C@@H](C)CO)C(=O)Cc2cc(NC(=O)C3CC3)ccc2O[C@H]1CN(C)C(=O)Nc1ccccc1,15,-2,.
O=C(N[C@H]1C=C[C@H](CC(=O)N2CCOCC2)O[C@@H]1CO)c1cccc(F)c1,19,.,-39
CCCC#Cc1ccc([C@H]2[C@@H](CO)N3CCCCN(S(=O)(=O)Cc4ccccc4)C[C@@H]23)cc1,-23,17,82
C[C@@H]1CCCCO[C@H](CN(C)C(=O)CCC(F)(F)F)[C@H](C)CN([C@H](C)CO)C(=O)c2cc(N(C)C)ccc2O1,.,-1,38
CC(C)NC(=O)N[C@H]1CC[C@H](CCNC(=O)C2CCC2)O[C@@H]1CO,-8,-1,.
CC(C)NC(=O)N1CC[C@@H]2[C@H]1c1cc(Br)ccc1N(C)[C@@H]2CO,5,48,9
Cc1noc(C)c1NC(=O)Nc1ccc2c(c1)C(=O)N(C)[C@@H]1CC[C@@H](CC(=O)N[C@@H]3CCN(Cc4ccccc4)C3)O[C@@H]1CO2,12,-10,10
C[C@H](CO)N1C[C@H](C)[C@H](CN(C)Cc2ccc(C(=O)Nc3ccccc3N)cc2)Oc2ccc(NC(=O)Cc3ccccc3)cc2C1=O,-84*,6,.
C[C@@H]1CN([C@@H](C)CO)C(=O)c2cc(NC(=O)C3CCCCC3)ccc2O[C@@H](C)CCCCO[C@H]1CN(C)S(=O)(=O)c1ccc(Cl)cc1,-83*,-4,87
CC(C)C#Cc1ccc2c(c1)O[C@@H](CN(C)C(=O)c1ccncc1)[C@H](C)CN([C@@H](C)CO)S2(=O)=O,-13,4,67
O=C(C[C@@H]1CC[C@@H]2[C@H](COC[C@@H](O)CN2Cc2cc(F)ccc2F)O1)N[C@@H]1CCN(Cc2ccccc2)C1,-11,-2,95
COc1cccc(NC(=O)N(C)C[C@@H]2Oc3cc(-c4ccccc4OC)ccc3S(=O)(=O)N([C@H](C)CO)C[C@H]2C)c1,-18,-7,.
Cc1noc(C)c1S(=O)(=O)N(C)C[C@H]1OCCCC[C@H](C)Oc2ccc(NC(=O)Nc3ccc4c(c3)OCO4)cc2C(=O)N([C@H](C)CO)C[C@@H]1C,-22,-2,90
CCCN(C)C[C@H]1OCCCC[C@@H](C)Oc2ccc(NS(=O)(=O)c3ccc(C)cc3)cc2C(=O)N([C@H](C)CO)C[C@H]1C,-89*,20,75
CCCc1cn(CC[C@H]2CC[C@@H](NS(=O)(=O)c3ccc(-c4ccccc4)cc3)[C@H](CO)O2)nn1,-94*,-10,60
C[C@H](CO)N1C[C@H](C)[C@@H](CN(C)Cc2ccccc2)Oc2ccc(NC(=O)c3ccncc3)cc2C1=O,14,3,33
COc1ccc(S(=O)(=O)N(C)C[C@H]2OCCCC[C@H](C)Oc3ccc(NC(=O)NC4CCCCC4)cc3C(=O)N([C@H](C)CO)C[C@H]2C)cc1,-86*,6,95
CC(C)c1cn(CC[C@H]2CC[C@H](NC(=O)c3cccc(F)c3)[C@@H](CO)O2)nn1,-13,.,-15
CO[C@H]1CN(C)C(=O)c2ccc(NC(=O)c3ccc(F)cc3)cc2OC[C@H](C)N(C(=O)CN(C)C)C[C@@H]1C,.,.,6
N#C[C@H]1[C@@H](c2ccccc2-c2cccc(F)c2)[C@H](CO)N1S(=O)(=O)c1cccc(F)c1,-26,-12,.
COc1ccc2c3c([nH]c2c1)[C@@H](CO)N(Cc1ccc(Cl)cc1)CC31CN(S(C)(=O)=O)C1,-33,-1,.
SMILES,Pf Dd2 growth,C diff HTS,T cruzi growth
COc1ccc2c3c(n(C)c2c1)[C@H](CO)N(Cc1ccccc1)CC31CCN(C(=O)C2CC2)CC1,-83*,1,.
O=C(CCN1CCCCC1)N[C@@H]1CC[C@H](CCNS(=O)(=O)c2ccc(F)cc2)O[C@H]1CO,11,-4,-20
O=C(NCc1ccccn1)[C@@H]1[C@@H](CO)[C@@H]2Cn3c(ccc(C4=CCCC4)c3=O)[C@H]1N2Cc1cccnc1,.,-5,-85
COc1cccc(-c2cccc(-c3nc(C(=O)NCc4ccc(Oc5ccccc5)cc4)cc4c3[C@@H](CCO)N(S(=O)C(C)(C)C)C4)c2)c1 (stereo partly specified),-84*,-5,.
CC(C)CC#Cc1ccc([C@@H]2[C@H]3CN(C(=O)NC4CCCC4)CC(=O)N3[C@H]2CO)cc1,-69,56,.
OC[C@@H]1CC[C@@H]2O[C@H](CCc3ccc(C#Cc4ccccc4)cc3)[C@H](n3cc(-c4ccccc4)nn3)C[C@@H]2O1,-84*,2,.
CC(C)CC#Cc1ccc([C@@H]2[C@H](CO)N3CCCCN(S(=O)(=O)Cc4ccccc4)C[C@@H]23)cc1,-84*,-2,93
COc1ccccc1NC(=O)N1CCCCN2[C@@H](CO)[C@H](c3ccc(C#CC4CCCC4)cc3)[C@@H]2C1,-83*,56,-3
C[C@H]1CN([C@@H](C)CO)C(=O)c2cc(C#Cc3ccccc3F)cnc2O[C@@H]1CN(C)S(C)(=O)=O,-20,.,70
CCCN1[C@@H]2Cn3c(ccc(-c4ccccc4OC)c3=O)[C@H]1[C@@H](C(=O)NCc1ccccn1)[C@@H]2CO,.,-2,72
CN1C(=O)c2cc(NS(C)(=O)=O)ccc2OC[C@H]2O[C@@H](CC(=O)Nc3cccc(F)c3)CC[C@@H]21,17,0,-1
COc1ccc(NC(=O)N2CCCCN3[C@H](CO)[C@H](c4ccc(-c5ccccc5F)cc4)[C@@H]3C2)cc1,-85*,-15,30
C[C@H](CO)N1C[C@H](C)[C@H](CN(C)C(=O)Nc2ccc(C(F)(F)F)cc2)OCCCC[C@H](C)Oc2ccc(NC(=O)Nc3cccc4ccccc34)cc2C1=O,30,-13,11
CO[C@@H]1CN(C)C(=O)c2ccc(NC(=O)Nc3ccc(C(F)(F)F)cc3)cc2OC[C@@H](C)NC[C@@H]1C,-83*,22,.
O=C(c1ccccn1)N1CC[C@H]2[C@H](CO)Nc3ccc(C#Cc4cccnc4)cc3[C@H]21,-20,3,77
C[C@@H]1CN([C@H](C)CO)C(=O)c2cc(NC(=O)Nc3ccccc3)ccc2O[C@@H](C)CCCCO[C@@H]1CN(C)Cc1ccccc1,-82*,.,.
Cc1ccc(S(=O)(=O)N(C)C[C@@H]2Oc3ccc(NS(=O)(=O)c4ccc(Cl)cc4)cc3C(=O)N([C@@H](C)CO)C[C@H]2C)cc1,-9,-1,48
COc1ccc(C#Cc2cnc3c(c2)C(=O)N([C@H](C)CO)C[C@H](C)[C@H](CN(C)C(=O)c2ccccc2F)O3)cc1,-84*,10,60
C[C@@H]1CN([C@H](C)CO)C(=O)c2cccc(NS(=O)(=O)c3cccs3)c2O[C@@H]1CN(C)Cc1ccc(C(=O)O)cc1,-10,.,-69
Cc1ccc(S(=O)(=O)N(C)C[C@H]2OCCCC[C@H](C)Oc3ccc(NC(=O)Nc4ccc(F)cc4)cc3C(=O)N([C@H](C)CO)C[C@@H]2C)cc1,-68,.,.
C[C@@H]1CN([C@@H](C)CO)C(=O)c2cc(-c3cccc(F)c3)cnc2O[C@@H]1CN(C)C(=O)C1CCCCC1,-34,9,37

# High-throughput results: PubChem, Broad Institute
